Test results: PubChem BioAssay

Assay: NFkB reporter suppression in cystic fibrosis bronchial cells – cell-based, uHTS hits, panel, cytotoxicity readout, dose response (AID 624344)
Conditions: CF bronchial epithelial cells, PAF-induced NFkB reporter inhibition, with PAF, run 1; at 79 µM (top of the series) unless noted

SMILES | inhibition [%]
Brc1ccc2ncnc(NCc3cccnc3)c2c1 | 105
Cc1ccc2occ(/C=N/NC(=O)c3ccccc3C)c(=O)c2c1 | 102
COc1ccc(-c2cn[nH]c2-c2ccc(OC)cc2)cc1 | 104
Cc1nnc(NC(=O)Nc2ccc(Cl)c(Cl)c2)s1 | 91.7

Assay: as above
Conditions: CF bronchial epithelial cells, PAF-induced NFkB reporter inhibition, with PAF, run 2; at 79 µM (top of the series) unless noted

SMILES | inhibition [%]
Brc1ccc2ncnc(NCc3cccnc3)c2c1 | 94.9
Cc1ccc2occ(/C=N/NC(=O)c3ccccc3C)c(=O)c2c1 | 110
COc1ccc(-c2cn[nH]c2-c2ccc(OC)cc2)cc1 | 104
Cc1nnc(NC(=O)Nc2ccc(Cl)c(Cl)c2)s1 | 87.1
